Measurements reported in PubChem BioAssay (EPA / NIEHS).
Records with an inconclusive call do not appear. Active and inactive are the calls of the source. The calls were made as follows, unless noted: active = hit-call score of the fitted dose curve at least 0.9, where 1 is the maximum; inconclusive = response in the unintended direction; inactive = score below 0.9.

Test system: not listed separately
Experiment: Tanguay_ZF_120hpf_NC_legacy: (Legacy) Oregon State University Tanguay Lab 120 Hour Post-fertilization zebrafish Assay for Notochord and Tail Malformation (AID 2283656)
Settings: not given
Outline: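 Dechorionated 5D zebrafish, 1/well from 6 hpf; static exposure to 120 hpf, 28C, sealed, dark; final DMSO 0.64% v/v. NC scored binary (present/absent); dead embryos not scored. Fit vs DMSO baseline, gain direction.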

Row | Compound | outcome
1 | Cc1cc(NC(=O)C(=O)O)cc(C)c1Oc1ccc(O)c2c1CCC2 | inactive
2 | Nc1ccc(S(=O)(=O)c2ccc(N)cc2)cc1 | inactive
3 | Cc1cccc(C)c1O | inactive
4 | Nc1nc(N)c2nc(CNc3ccc(C(=O)N[C@@H](CCC(=O)O)C(=O)O)cc3)cnc2n1 | inactive
5 | Cc1c(C(=O)O)c(O)cc2c1C(=O)c1c(O)c([C@@H]3O[C@H](CO)[C@@H](O)[C@H](O)[C@H]3O)c(O)c(O)c1C2=O | inactive
6 | CCCCCCCCCCC | inactive
7 | COc1cc(C=O)ccc1O | inactive
8 | Cc1ccc(C)c(O)c1C | inactive
9 | CC(=O)OC/C=C(\C)CCC=C(C)C | inactive
10 | CCCCCCC(=O)OCC | inactive
11 | Cc1ccc(Cl)cc1 | inactive
12 | C1CCC(SSC2CCCCC2)CC1 | inactive
13 | Cc1cc(=O)[nH]c(=S)[nH]1 | inactive
14 | Cc1oc(-c2ccccc2)nc1CCOc1cccc2c1ccn2CCC(=O)O | inactive
15 | COc1cc(S(=O)(=O)O)c(C)cc1N=Nc1c(O)ccc2cc(S(=O)(=O)O)ccc12 | inactive
16 | Nc1ccc2c(c1)C(=O)c1ccccc1C2=O | inactive
17 | O=c1c(O)c(-c2ccc(O)c(O)c2)oc2cc(O)cc(O)c12 | inactive
18 | NS(=O)(=O)c1cc2c(cc1Cl)NCNS2(=O)=O | inactive
19 | CCOC(=O)CCC(=O)OCC | inactive
20 | Oc1ccc2ccccc2c1N=Nc1ccccc1 | inactive
21 | CN[C@H]1CC[C@@H](c2ccc(Cl)c(Cl)c2)c2ccc(S(N)(=O)=O)cc21 | inactive
22 | CN1CCCC1=O | inactive
23 | Cc1ccc(C)c(C)c1 | inactive
24 | C[C@]12C=CC(=O)C=C1CC[C@@H]1[C@@H]2C(=O)C[C@@]2(C)[C@H]1CC[C@]2(O)C(=O)CO | inactive
25 | CCCCN(CCCC)CCCC | inactive
26 | Cc1ccc(N(C)C)cc1 | inactive
27 | CC(=O)Oc1ccccc1C(=O)O | inactive
28 | Nc1ccccc1N | inactive

Read-out: solute carrier (SLC10A1), SLC10A1 (gene 6554)
Experiment: LTEA_HepaRG_SLC10A1: Life Technologies and Expression Analysis (LTEA) Assay for solute carrier (SLC10A1) using HepaRG (AID 2283657; active = hit-call score of the fitted dose curve at least 0.9, where 1 is the maximum; inactive = score below 0.9)
Settings: mRNA level, 48 h; actives raise or lower the signal
Method: LTEA_HepaRG is a cell based, multiplexed-readout assay that uses HepaRG, a human liver cell line, with measurements taken at 48 hours after chemical dosing on a 96-well plate.LTEA_HepaRG_SLC10A1 is one of 102 assay component(s) measured in the LTEA HepaRG cell culture assay. It is a marker of NR mediated transport.Data from the assay component LTEA_HepaRG_SLC10A1 was analyzed into 1 endpoint. This assay endpoint, LTEA_HepaRG_SLC10A1, was analyzed with bidirectional fitting relative to DMSO as the negative control and baseline of activity. Using a type of inducible reporter, measures of mRNA induction for gain or loss-of-signal activity can be used to understand regulation of transcription factor activity. To generalize the intended target to other relatable targets, this assay endpoint is annotated to the transporter intended target family, where the subfamily is sodium/bile acid cotransporter.
A total of 1060 chemcials from the ToxCast library were tested in eight-point concentration-response experiments. Cell culture and cytotoxicity assays were conducted at Thermo Fisher Scientific's Custom Services facility (Madison, WI). A single lot of human HepaRG cells (Thermo Fisher Scientific, Frederick, MD) was used for the cell culture experiments. 96-well format collagen type I coated plates of human HepaRG cells were prepared using established methods. Briefly, cryopreserved HepaRG cells were thawed, plated at a density of approximately 100,000 cells/well in HepaRG Thaw, Plate, and General Purpose media (HPRG770, Thermo Fisher Scientific), and incubated for 48 hours. 0.5% DMSO was selected as vehicle control to balance the requisite need of DMSO in HepaRG cultures to maintain differentiation (for example, baseline metabolism, proportions of hepatocytes vs. cholangiocytes), while enabling further hepatic receptor pathway activation (for example, PXR and CAR) in response to chemical exposure. 48 hours after plating, the culture medium was replaced with HepaRG Serum-Free Incudtion Media. Cells were exposed to each test chemical in duplicate and maintained in CO2 incubators for another 48 hours. Chemical plates were thawed to room temperature and 200x concentrations of treatment groups were prepared. 8-point conentration-reponse curves were made with the highest exposure at 100 uM, followed by half-log dilutions, all in 0.5% DMSO. Each test plate contained variouse controls, induction positive controls (1mM phenobarbital), cytotoxicity positive controls ([…] aflatoxin B1), vehicle controls (0.5% DMSO), and total lysis controls (0.5% DMSO). Cell morphology images were taken using an Essen IncuCyte FLR automated microscope, with six 96-well plates imaged in about 24 minutes. Images were captured and exported and JPEG files. Spent culture media was transfered to black-well plates for the LDH assay, and remaining media was sorted at -80 C for later use. Cells were treated with RLT buffer and frozen until shipped for gene expression analysis. Total RNA was isolated from the cell suspension in 75 uL of Buffer RLT (Qiagen, Germantown, MD 20874) by Quintiles/Expression Analysis (Durham, NC) using a custom isolation procedure. Total RNA from each plate well was transferred to a preamplification plate. Fluidigm's 96.96 Dynamic ArrayTM (Fluidigm, Amsterdam, the Netherlands) technology was used for gene expression analyses by quantitative reverse transcription polymerase chain reaction (qRT-PCR, performed by Quintiles/Expression Analysis, Durham, NC)89. Standard TaqManTM Assays (Applied Biosystems/ThermoFisher Scientific, Foster City, CA) were used to assess the expression of 93 genes selected based on their selectivity and sensitivity to important hepatic receptors known to be modulated by environmental chemicals; importance in human hepatocyte functionality; and hepatotoxicity. […]

Row | Compound | outcome | AC50
29 | CCCCCCCCCCC | inactive | 
30 | COc1cc(C=O)ccc1O | inactive | 
31 | CC(=O)OC/C=C(\C)CCC=C(C)C | inactive | 
32 | Cc1ccc(Cl)cc1 | inactive | 
33 | C1CCC(SSC2CCCCC2)CC1 | inactive | 
34 | Oc1ccc2ccccc2c1N=Nc1ccccc1 |  | 4.88 µM (active)
35 | CN1CCCC1=O | inactive | 
36 | Cc1ccc(C)c(C)c1 | inactive | 
37 | CCCCN(CCCC)CCCC | inactive | 
